# From PubChem
# FBW7 act – FBW7 E3 ligase activators, primary screen, biochemical, AlphaScreen, human. F-box/WD repeat-containing protein 7 (Homo sapiens), Q969H0. AlphaScreen FBW7–phospho-cyclin E peptide binding, activator screen. normalized activity (activation), % at 26.1 µM. actives 0.13% (n = 650,000). AID 1259310, 2017; in the data active means normalized activity above about 1.9%;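 further: purified mutant Fbw7 with reduced substrate affinity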
# TEAD-YAP block – TEAD-YAP interaction inhibition, primary screen, TEAD-YAP interaction inhibitor project, luminescence, HEK-TIYL cells; AID 1259422, 2018; TEAD-Gal4/YAP UAS-luciferase luminescence; inhibition, % at 9.12 µM; actives 1.4% (n = 640,000); in the data active means inhibition above about 32%;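 further: 0% = median of test compound wells and 100% = reference inhibitor wells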
# MITF primary – MITF inhibitors, primary screen, biochemical, AlphaScreen, human. AlphaScreen MITF homodimerization, bead proximity signal. inhibition, % at 2.6 µM. actives 0.91% (n = 650,000). Microphthalmia-associated transcription factor (Homo sapiens), O75030; in the data active means inhibition above about 50%;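 further: 0% = vehicle wells with protein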
# GPR151 ag – activators of human GPR151, primary screen, cell-based, PathHunter beta-arrestin, luminescence; G-protein coupled receptor 151 (Homo sapiens), Q8TDV0; PathHunter beta-arrestin GPR151 cells; activation, % at 11.2 µM; actives 1% (n = 650,000); in the data active means activation above about 4.9%;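 further: 0% = median of compound wells and 100% = cells with positive control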
# Target sequence (Q8TDV0 whole entry, looked up): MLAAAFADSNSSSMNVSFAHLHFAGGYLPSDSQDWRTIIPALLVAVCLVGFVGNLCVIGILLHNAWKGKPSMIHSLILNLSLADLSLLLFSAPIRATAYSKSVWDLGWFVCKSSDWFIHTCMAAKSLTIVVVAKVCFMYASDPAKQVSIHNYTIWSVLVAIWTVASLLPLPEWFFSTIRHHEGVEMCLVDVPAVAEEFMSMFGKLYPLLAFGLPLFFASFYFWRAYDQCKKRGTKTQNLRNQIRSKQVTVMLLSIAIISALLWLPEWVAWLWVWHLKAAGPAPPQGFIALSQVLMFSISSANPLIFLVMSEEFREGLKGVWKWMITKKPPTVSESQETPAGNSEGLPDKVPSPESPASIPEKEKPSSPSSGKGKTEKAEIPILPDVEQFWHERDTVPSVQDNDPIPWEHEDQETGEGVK
# GPR151 confirm – GPR151 activators, triplicate retest, confirmation, cell-based, PathHunter beta-arrestin, luminescence | shares compounds with GPR151 ag | GPR151 PathHunter beta-arrestin cells, 90 min; % of EA-reagent control over plate median | activation, % at 11.2 µM | 6,700 tested, under 10 active | AID 1508609, 2020;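 active means mean percent activation across replicates above the confirmation screen cutoff of 4.91%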
# GPR119 ag – GPR119 activators in beta-arrestin cells, counter-screen for GPR151 activator project, cell-based, PathHunter beta-arrestin, luminescence, triplicate; shares compounds with GPR151 ag; AID 1508611, 2020; 90 min; 0 = compound-well median, 100 = enzyme-acceptor control; actives 0.3% (n = 6,700); activation, % at 11.2 µM;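 active means mean percent activation in the counterscreen above 29.09%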;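 further: counterscreen on off-target GPR119 to flag nonselective hits from the GPR151 activator screen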
# * hit, by the source's call; nt = no result given. Most compounds without a hit are left out; they make up all but 3.5% or so of the library.
SMILES,FBW7 act,TEAD-YAP block,MITF primary,GPR151 ag,GPR151 confirm,GPR119 ag
O=C(c1ccccc1)c1ccccc1-n1cccc1,0,4,2,-2,nt,nt
COc1ccc(Cn2c(=S)[nH]c3ccc(N4CCOCC4)cc3c2=O)cc1,0,-79,7,-1,nt,nt
CS(=O)(=O)N(Cc1ccccc1Cl)c1ccc(C(=O)N2CCCC2)cc1,0,2,14,9.2*,0,-1
CC(C)CC1(C)NC(=O)N(Cc2nnc(-c3ccccc3Br)o2)C1=O (configuration not stated),0,-7,3,7.0*,1,1
Fc1ccccc1-c1nn2c(Cc3ccccc3)nnc2s1,0,4,-3,8.2*,0,-2
COCCCN1C(=O)c2ccccc2CC1(C)C(=O)NC1CCCCCCC1 (configuration not stated),0,2,2,2,nt,nt
COc1ccc(/C(C)=N/NC(=O)CNC(=O)c2ccccc2O)cc1,0,-6,4,5.3*,-1,-8
CC(=O)OC(C(=O)Nc1nncs1)c1c(F)cccc1F (configuration not stated),0,13,14,-1,nt,nt
CC1(C)CC(=O)N(CC(=O)N2CCCCCC2)c2ccccc2S1,0,-4,5,4,nt,nt
COc1ccc(S(=O)(=O)Oc2ccc(Cl)cc2)cc1,0,2,-29,0,nt,nt
Nc1ncc(Br)cc1S(=O)(=O)N(CCc1ccccc1)Cc1ccccc1,0,-5,1,9.3*,1,1
Cc1cc(Nc2ccc(N3CCOCC3)cc2)nc(NCc2cccnc2)n1,0,22,2,5.4*,1,-2
CCN(CC)C(=O)C1CCCN(c2nc(NCc3cccnc3)c3ncn(-c4ccsc4)c3n2)C1 (configuration not stated),0,37*,-4,6.6*,1,-1
CCN(CC)C(=O)CN1C(=O)C(O)(CC(=O)c2ccccc2)c2ccccc21 (configuration not stated),1,5,11,7.6*,0,1
CCn1cc(C(=O)N2C[C@H](C(=O)OC)[C@@H](c3ccc(F)cc3)C2)cn1,0,-1,-8,0,nt,nt
Cc1ccc(NC(=O)CSc2nc(=O)n(Cc3ccco3)c3c2CCC3)cc1F,0,2,-14,6.6*,-2,-18
CN(Cc1ccccc1)S(=O)(=O)c1cc(Br)cnc1N,0,-2,4,0,nt,nt
CCOC(=O)c1[nH]c(CSC(=NC)NC)c(C(=O)OCC)c1C,0,5,1,0,nt,nt
Cc1ccc(-c2c(N3CC(=O)N(CCc4ccccc4)C(=O)C3)c(=O)c2=O)cc1,0,-15,-4,6.5*,0,4
Cc1nn(C)c(C)c1-c1cncc(C(=O)NC2CCN(Cc3ccccc3)CC2)c1,0,2,-7,5.5*,1,-2
COCCCN1C(=O)c2ccccc2CC1(C)C(=O)NC1CCCCCC1 (configuration not stated),0,-4,-7,5.6*,0,-3
Cc1ccc2nc(Cl)c3cc(C(=O)N=C4NC(=O)CN4C)sc3c2c1,0,2,0,6.1*,0,4
CC(C)(C)c1ccc(C(=O)Nc2ccc(Cl)c(NC(=O)c3ccccc3)c2)cc1,0,-28,-4,1,nt,nt
COc1ccc(C(=O)N/N=C(\C)c2ccc(OC)c(Br)c2)cc1,0,-22,1,6.3*,-1,0
O=C(Nc1ccc(Cl)c(-c2nc3ccccc3o2)c1)c1cccnc1,0,-3,15,1,nt,nt
SMILES,FBW7 act,TEAD-YAP block,MITF primary,GPR151 ag,GPR151 confirm,GPR119 ag
CCC(C)c1ccccc1OCCON1C(=O)CCC1=O (configuration not stated),0,8,-21,7.1*,2,2
O=C(CCc1ccco1)N1CCCC(CNS(=O)(=O)Cc2ccccc2)C1 (configuration not stated),0,3,5,0,nt,nt
COC(=O)c1ccc(Cl)cc1NC(=O)N1CCSc2ccccc21,0,-4,-16,0,nt,nt
COc1ccc(N=C2NC(=O)/C(=C\c3ccc(-c4ccc(Br)cc4)o3)S2)cc1,0,2,7,-1,nt,nt
CS(=O)(=O)N(Cc1ccccc1Cl)c1ccc(C(=O)NCc2ccco2)cc1,0,-2,3,0,nt,nt
O=C(O)c1nn2c(c1Br)NC(c1ccccc1)CC2C(F)(F)F (configuration not stated),0,-4,0,7.2*,0,11
COc1c(C)cccc1C(=O)Nc1cccc(-c2nc3ncccc3o2)c1,0,-10,-4,7.4*,0,5
O=C(Nc1ccc2nc(-c3ccccc3)[nH]c2c1)C12CC3CC(CC(C3)C1)C2,0,-100,-6,2,nt,nt
COc1ccc(-c2cncc(-c3cc(N4CCN(CCO)CC4)nc(C)n3)c2)cc1,0,6,2,7.1*,-1,-9
CC(C)N(Cc1nc(-c2ccccc2)no1)C(=O)CN1C(=O)c2ccccc2C1=O,0,-3,1,0,nt,nt
CC(=O)N1CC(C)Sc2cc(S(=O)(=O)N3CCCCC3)ccc21 (configuration not stated),0,5,5,2,nt,nt
Cc1cccc(-c2cc(C(=O)N3CCN(c4ccc([N+](=O)[O-])cc4)CC3)c3ccccc3n2)c1,0,3,13,0,nt,nt
COC(=O)c1cc2c(cc1NC(=O)NCc1noc3ccccc13)OCO2,0,11,9,9.2*,1,-3
CCOc1ccc(-c2csc(/C(C#N)=C/c3ccccc3OCC)n2)cc1,0,-6,7,6.2*,5,13
COc1ccc2c(c1)c(C(=O)O)c(C)n2CCc1ccc(OC)c(OC)c1,0,-11,7,5.6*,1,2
COC(=O)[C@H]1CN(C(=O)c2cnn(C(C)C)c2)C[C@@H]1c1ccc(F)cc1,0,3,-10,5.7*,0,-2
Cc1ccc(C(=O)/C=C\N2CCCCC2)cc1,0,-6,14,5.2*,-3,-30
